From PubChem BioAssay come the findings set out here.

Assay [1] can be described thus: StAR promoter reporter inhibitors, counter-screen for LRH-1 inverse agonist project, cell-based, luminescence, high throughput (AID 651611; in the data active = inhibition above about 28%). To be noted: StAR promoter luciferase reporter counterscreen, at 3.6 µM, hits give high values.
In assay [2] the target is Nuclear receptor subfamily 5 group A member 2 (Homo sapiens) (UniProt O00482). Nature of the assay: LRH-1 (NR5A2) inverse agonists, retest, confirmation, cell-based, luminescence (AID 651613; in the data active = inhibition above about 42%;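 also: HEK293T cells co-transfected with LRH-1 and StAR promoter luciferase reporter; 0% = vehicle wells and 100% = parental cells lacking receptor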). Particulars: cell-based LRH-1 luciferase reporter, inverse agonism; at 3.6 µM; hits give high values.
The target in assay [3] is Steroidogenic factor 1 (Homo sapiens) (UniProt Q13285). Kind of assay: SF1 (NR5A1) inverse agonists, counter-screen for LRH-1 inverse agonist project, cell-based, luminescence, high throughput (AID 651614; in the data active = inhibition above about 44%;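 also: cells cotransfected with StAR promoter reporter and SF1 expression vector; 0% = vehicle on cells with receptor and 100% = vehicle on cells lacking receptor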). To be noted: cell-based SF1 luciferase reporter, at 3.6 µM, hits give high values.
Assay [4] can be described thus: VP16 transactivation reporter inhibitors, counter-screen for LRH-1 inverse agonist project, cell-based, luminescence, high throughput (AID 651615). Particulars: Gal4-VP16 luciferase reporter cells, at 3.6 µM, hits give high values. A general note: The purpose of a counterscreen is to sort out artefacts and off-target activity.

Values without a mark were called inactive. Activity calls are given as the source filed them. Rule as the data show it, unless noted: active = inhibition above about 33%; inactive = the rest.

Chain of Steroidogenic factor 1 (Homo sapiens) (Q13285 whole entry, looked up, the tested form may be a part): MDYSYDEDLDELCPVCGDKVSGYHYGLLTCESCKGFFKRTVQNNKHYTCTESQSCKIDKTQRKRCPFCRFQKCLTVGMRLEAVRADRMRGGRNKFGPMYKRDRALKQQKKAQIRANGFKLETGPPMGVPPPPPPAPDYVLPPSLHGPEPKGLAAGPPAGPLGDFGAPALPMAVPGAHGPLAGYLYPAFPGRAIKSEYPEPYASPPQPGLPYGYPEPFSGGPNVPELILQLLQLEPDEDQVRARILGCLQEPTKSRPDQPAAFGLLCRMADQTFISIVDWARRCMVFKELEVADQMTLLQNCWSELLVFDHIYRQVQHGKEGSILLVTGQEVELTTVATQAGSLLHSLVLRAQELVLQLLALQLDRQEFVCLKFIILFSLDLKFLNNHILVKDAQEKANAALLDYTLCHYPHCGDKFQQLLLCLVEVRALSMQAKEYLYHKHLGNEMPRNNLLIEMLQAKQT
Chain of Nuclear receptor subfamily 5 group A member 2 (Homo sapiens) (O00482 whole entry, looked up): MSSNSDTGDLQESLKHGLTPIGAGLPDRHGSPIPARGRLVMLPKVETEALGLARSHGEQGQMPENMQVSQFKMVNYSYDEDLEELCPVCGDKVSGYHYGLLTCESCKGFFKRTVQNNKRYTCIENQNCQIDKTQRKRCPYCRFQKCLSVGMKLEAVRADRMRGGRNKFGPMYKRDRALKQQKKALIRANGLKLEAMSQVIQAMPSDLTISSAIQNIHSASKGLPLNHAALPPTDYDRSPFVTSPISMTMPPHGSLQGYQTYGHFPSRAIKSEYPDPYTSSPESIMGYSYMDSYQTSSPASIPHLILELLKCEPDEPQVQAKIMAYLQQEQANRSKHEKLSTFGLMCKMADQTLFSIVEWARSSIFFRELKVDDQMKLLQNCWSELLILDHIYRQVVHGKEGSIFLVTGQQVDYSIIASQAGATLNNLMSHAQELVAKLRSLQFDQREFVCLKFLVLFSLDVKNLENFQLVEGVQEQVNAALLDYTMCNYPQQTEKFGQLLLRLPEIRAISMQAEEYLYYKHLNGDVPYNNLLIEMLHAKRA

On to `O=[N+]([O-])c1ccc(/C=N/Nc2ccnc3cc(Cl)ccc23)o1`, for which the inhibition in assay [1] was -10.6%; in assay [2] it was 44% (active); in assay [3] it was 40%; in assay [4], -10.5%.
The like results for `COc1cccc(/C=N/Nc2nc(Nc3ccccc3)nc(-n3nc(C)cc3C)n2)c1O` were, in that order, 40.7% (active), -7.01%, 0.2% and -6.05%.
The like results for `CC(=O)Nc1ccc2nc(NC(=O)c3ccc([N+](=O)[O-])o3)sc2c1` were, in that order, 1.53%, 53.5% (active), 55.8% (active) and -32.4%.
Turning to `COc1cc2cc(C(=O)NC(C)c3cccc4ccccc34)c(N)nc2cc1OC` (stereo not drawn), the inhibition in assay [1] was 34.5% (active); in assay [2] it was 43.9% (active); in assay [3] it was 59.1% (active); in assay [4] it was 23.9%.
The like results for `CCOc1ccc(CCNC(=O)COC(=O)c2c(C)nn(-c3ccccc3)c2C)cc1OCC` were, in that order, 3.09%, 41.6% (active), 28.1% and 2.25%.
The like results for `COc1ccc(N2CC(C(=O)N/N=C/c3ccc(C)cc3)CC2=O)cc1` (stereo not drawn) were, in that order, 40.7% (active), 40%, 29.4% and 19.5%.
The like results for `COC(=O)c1ccc(CNC(=O)COC(=O)c2cc(Cl)nc(Cl)c2)cc1` were, in that order, 11.2%, 52.4% (active), 37.1% and 11.2%.

In general, inhibition refers to the change of the read-out against control, counted positive when it falls.
